Experimental data from the supplement of paper PMC6522484.
± gives the standard deviation of the averaged measurements.

Columns and labels:
[1] = test system: DLD1; assay: cell viability (CellTiter-Glo) relative to plate median (fraction of plate median); higher = more viable cells; details: 5 µM; treatment time 24 h; reporter: 7TFP
Summary of the method: (§1)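 Each entry is a luminescence signal normalised to the plate median, averaged over independent replicates. The replicate count was two, and the cells were colorectal cancer lines with stable lentiviral TCF/Wnt firefly luciferase reporters exposed to library compounds at a final 5 µM for 24 h. Firefly luciferase and CellTiterGlo were measured on parallel plates.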

[2] = test system: HCT116; assay: as above; details: 5 µM; treatment time 24 h; reporter: TCF4/Wnt
Summary of the method: as §1

[3] = test system: SW480; assay: as above; details: 5 µM; treatment time 24 h; reporter: 7TFP
Summary of the method: as §1

[4] = test system: DLD1; assay: TCF/Wnt firefly luciferase reporter signal relative to plate median (fraction of plate median); higher = higher Wnt reporter signal; details: 5 µM; treatment time 24 h; reporter: 7TFP
Summary of the method: as §1

[5] = test system: SW480; assay: as above; details: 5 µM; treatment time 24 h; reporter: 7TFP
Summary of the method: as §1

SMILES	cell viability [1]	cell viability [2]	cell viability [3]	TCF/Wnt firefly luciferase reporter signal [4]	TCF/Wnt firefly luciferase reporter signal [5]
O=c1c(O)c(-c2ccc(O)cc2O)oc2cc(O)cc(O)c12	1.11 ± 0.11	1.155 ± 0.0071	1.15	1.11 ± 0.099	1.11 ± 0.15
Nc1cc(-c2ccncc2)c[nH]c1=O	1.03 ± 0.042	0.99 ± 0.057	0.928	0.903 ± 0.032	0.94 ± 0.054
O=C(O)C(S)C(S)C(=O)O (stereo not given)	1.04 ± 0.05	1.03 ± 0.099	1.01 ± 0.096	0.904 ± 0.1	1.004 ± 0.0078
COc1cc(/C=C/C(=O)O)cc(OC)c1OC	0.983 ± 0.016	0.961 ± 0.015	0.903 ± 0.056	0.827 ± 0.072	0.972 ± 0.0028
O=C1c2c(O)cccc2C([C@@H]2O[C@H](CO)[C@@H](O)[C@H](O)[C@H]2O)c2cc(CO)cc(O)c21 (stereo not given in full)	1.05 ± 0.1	1.1 ± 0.078	1.015 ± 0.0071	1.2 ± 0.021	1.07 ± 0.05
CCCCc1oc2ccccc2c1C(=O)c1cc(I)c(OCCN(CC)CC)c(I)c1	1.02 ± 0.089	1.02 ± 0.036	0.964 ± 0.019	1.02 ± 0.029	1.04 ± 0.1
OCCOCCN1CCN(C(c2ccccc2)c2ccc(Cl)cc2)CC1 (stereo not given)	0.978 ± 0.045	1.07 ± 0.014	1.01 ± 0.026	1.03 ± 0.021	1.075 ± 0.0071
C=C[C@@H](C1=CC(=O)C(OC)=C(OC)C1=O)c1ccccc1	0.903 ± 0.0057	0.856 ± 0.11	1.08 ± 0.014	0.712 ± 0.033	0.907 ± 0.023
C=C(C)[C@@H]1CC=C(C(=O)O)CC1	1.055 ± 0.0071	1.04 ± 0.11	0.995 ± 0.035	1.11 ± 0.17	1.055 ± 0.0071
Cc1cc(O)c2c(c1O)C(=O)c1c(O)cc(C)c(O)c1C2=O	0.979 ± 0.019	0.968 ± 0.1	0.986 ± 0.063	0.964 ± 0.039	1.01 ± 0.014
O=S(=O)(O)CCS	1.01 ± 0.058	1.06 ± 0.014	1.02 ± 0.054	1.01 ± 0.19	1.1 ± 0.028
C[C@H]1C[C@H]2[C@@H]3CCC4=CC(=O)C=C[C@]4(C)[C@@]3(F)[C@@H](O)C[C@]2(C)[C@@]1(O)C(=O)CO	0.973 ± 0.0099	1.03 ± 0.086	1.01 ± 0.016	0.938 ± 0.027	0.953 ± 0.0028
CC(Oc1ccccc1)C(=O)N[C@@H]1C(=O)N2[C@@H]1SC(C)(C)[C@@H]2C(=O)O (stereo not given in full)	0.97 ± 0.032	0.928 ± 0.022	0.9865 ± 0.00071	1.07 ± 0.071	1.065 ± 0.0071
C/C=C(/C(=C/C)c1ccc(O)cc1)c1ccc(O)cc1	0.987 ± 0.018	0.997 ± 0.061	1 ± 0.015	1.07 ± 0.15	1.09 ± 0.071
C=C(C)[C@@H]1C[C@H](O)[C@]2(C(=O)O)CC[C@]3(C)[C@H](C[C@H]4OC(=O)C[C@@H](O)[C@]5(C)[C@@H]4[C@@]3(C)CC[C@H]5C(=C)C)[C@@H]12 [22alpha-hydroxychiisanogenin (11)]	0.883 ± 0.21	0.884 ± 0.14	0.984 ± 0.094	0.859 ± 0.2	0.922 ± 0.017
